According to PubChem BioAssay AID1159580 (chemical genetic matrix, 2015):
Out of some 5,500 compounds screened, about 2,000 (36%) were called active. Another 18% or so got no clear call; they are omitted. Rule as the data show it: active = normalized growth mostly below about 0.91 (no sharp cut-off); inconclusive = no clear call, values can overlap the other calls; inactive = mostly above about 0.92. This is one part of the list.

Assay: chemical genetic growth profiling, strain panel (AID 1159580);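 also: tested at 20 µM; growth read once vehicle control cultures reached saturation at 30 °C; 1 = growth at the plate median or of vehicle wells; lower values mean less growth of the strain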
Conditions: S. cerevisiae deletion strains, growth OD

Measured: normalized growth

O=C(O)c1cc(=O)cc(C(=O)O)[nH]1
inactive: locus YAL040C, strain CLN3, active compounds read low 1.02 | locus YCL061C, strain MRC1 (second series), active compounds read low 1.01 | locus YER002W, strain NOP16, active compounds read low 1.04 | locus YMR263W, strain SAP30, active compounds read low 0.998 | locus YMR307W, strain GAS1, active compounds read low 1.01 | locus YNL175C, strain NOP13, active compounds read low 0.999 | locus YNL197C, strain WHI3, active compounds read low 1.03 | locus YNL224C, strain SQS1, active compounds read low 1.01 | locus YOR083W, strain WHI5 (second series), active compounds read low 1.02 | locus YPL055C, strain LGE1, active compounds read low 1.01
